Assay results: PubChem BioAssay (Tox21)
Inconclusive results are not listed. A number with no mark means an inactive call. The source made the active and inactive calls. Calls follow the shape of the dose curve; as a rule, active = well fitted cell-killing curve with a large enough effect in the repeat runs; inconclusive = weak or mixed curves; inactive = flat fitted curve, though single readings scatter.

Experiment: qHTS assay to identify small molecule antagonists of the estrogen related receptor (ERR) signaling pathway from Tox21 library - cell viability counter screen (AID 1224834); also: nearly all actives have a fitted effect of over 30% in size
Settings: ERR reporter cells viability, CellTiter-Fluor, 17.5 h; series mostly up to 92.4 µM
Text: National Center for Advancing Translational Sciences [NCATS]
NIH Chemical Genomics Center [NCGC]
U.S. Environmental Protection Agency [EPA]
National Institutes of Environmental Health Sciences [NIEHS]
National Toxicology Program [NTP]
U.S. Food and Drug Administration [FDA]
Estrogen related receptors (ERRs), the first orphan nuclear receptors discovered, play an important role in the control of cellular energy metabolism. ERRs are required for high-energy production in response to the environmental challenges. ERR-alpha was also identified as an adverse marker for breast cancer progression; ERR-alpha-positive tumors have a poor prognosis. To screen and to identify environmental compounds that perturb the ERR signaling pathways could provide valuable information for potential therapeutic or preventive measures in the treatment of metabolic disease. To differentiate true ERR antagonists or agonist from cytotoxic substances, the assay is multiplexed with cell viability assay.
Tox21 Assay Protocol Summary:
The ERR cells were dispensed at 2,000 cells/5 ul/well in 1536-well white plates using a Multidrop dispenser. After the assay plates were incubated at a 37 C/5% CO2 incubator for 6 hours, 23 nL of compounds dissolved in DMSO, positive and negative controls or DMSO only was transferred to the assay plate by a pin tool. The plates were incubated at 37 C for 17.5 hours. 1 ul/well of CellTiter-Fluor reagent was added into the assay plates using a Flying Reagent Dispenser. After 30-minute incubation at 37 C/5% CO2, the fluorescence intensity in the plates was measured using a ViewLux plate reader.
% is scaled to controls: 0 for no effect and ±100 for the full control effect.

SMILES	outcome	viability change, negative = cytotoxic
CN(C)c1ccncc1	inactive	–
CC(C)CC(O)Cc1ccccc1 (stereo not given)	inactive	–
CCOC(=O)CC	inactive	–
c1cc2ccc3ccc4ccc5cccc6c(c1)c2c3c4c56	–	2.9% [at 3.27 µM]
O=C(O)CCCCCCCCCC(=O)O	inactive	–
CCCC[O][Al]([O]CCCC)[O]CCCC	inactive	–
C[C@@H]1CC[C@@]2(OC1)O[C@H]1C[C@H]3[C@@H]4CC[C@H]5C[C@@H](O)CC[C@]5(C)[C@H]4CC(=O)[C@]3(C)[C@H]1[C@@H]2C	–	0.595% [at 8.39 µM]
Nc1cc(S(=O)(=O)O)ccc1O	inactive	–
CC(=O)/C=C/C=C1/C2CCC(C2)C1(C)C (stereo not given)	inactive	–
CCCCN(CCCC)CCCCCCN(CCCC)CCCC	inactive	–
C/C=C(\C)C=O	inactive	–
CCCOc1ccc(C(=O)OCCN(CC)CC)cc1N	inactive	–
O=C(O)P(=O)(O)O	inactive	–
CCN(CC)CC(=O)Oc1ccc(NC(C)=O)cc1	inactive	–
Cc1ccc(NC(N)=O)cc1	inactive	–
CC(=O)SCC(CC(=O)c1ccc(C)cc1)C(=O)O (stereo not given)	inactive	–
C[C@@H](CN1CC(=O)NC(=O)C1)N1CC(=O)NC(=O)C1	inactive	–
O=C(CCBr)N1CCN(C(=O)CCBr)CC1	inactive	–
C=C(C)C(=O)OCCOC1CC2CC1C1C=CCC21 (stereo not given)	inactive	–
CCCCCC(=O)CC	inactive	–

SMILES	outcome	viability change, negative = cytotoxic
CCCCC(CC)COC(=O)CC#N (stereo not given)	inactive	–
COC(=O)c1ccc(C(=O)O)cc1	inactive	–
CN(C)CCCN(C)C	–	0.808% [at 8.39 µM]
CC(C)C(=O)Nc1cccc(C2CN3CCSC3=N2)c1 (stereo not given)	inactive	–
CC1(C)C(=O)C(C)(C)C1=O	inactive	–
O=c1[nH]c(=O)c2cn[nH]c2[nH]1	inactive	–
NNC(=O)CCCCC(=O)NN	inactive	–
COC(=O)N/N=C/c1c[n+]([O-])c2ccccc2[n+]1[O-]	inactive	–
CC(C)c1cc(C(C)C)cc(C(C)C)c1	inactive	–
N[C@H]1C(O)O[C@H](CO)[C@@H](O)[C@@H]1O (stereo not given in full)	inactive	–
CC(C)(Sc1cc(C(C)(C)C)c(O)c(C(C)(C)C)c1)Sc1cc(C(C)(C)C)c(O)c(C(C)(C)C)c1	inactive	–
COc1ccc(Cl)cc1C	inactive	–
COC(=O)c1c(C)cc(O)c(C)c1O	inactive	–
C/C(Cl)=C/CCl	inactive	–
O=CN1CCCCC1	inactive	–
CCCCN1C(=O)c2ccccc2C1=O	inactive	–
O=C(O)Cc1ccccc1Oc1ccc(Cl)cc1Cl	inactive	–
CCCCCCCCCCCCCC(=O)OCC	inactive	–
CO/N=C(\C(=O)O)c1csc(NC(=O)CCl)n1	inactive	–
Cc1ccc(Br)cc1	inactive	–
